# PubChem BioAssay AID624202 (National Center for Advancing Translational Sciences (NCATS), 2012)
# Among all 380,000 compounds or so, about 4,000 (1.1%) were called active. About 3% were inconclusive and are not listed. This is one part of a sample in which actives are shown more often than they occur. A number with no mark means an inactive call. The call rests on the fitted dose curve; in most records, active means well fitted activation curve with a large enough effect; inconclusive means small, poorly fitted or top-dose-only effect; inactive means no such curve, though single readings can be large or run the other way.
# Assay: qHTS Assay to Identify Small Molecule Activators of BRCA1 Expression; further: nearly all actives have a fitted effect of over 80% in size
# Details: MCF7-BRCA1-FFLuc reporter, luminescence, 48 h; series mostly up to 46.1 µM; activation: at the top concentration
# Outline: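 First, MCF7-BRCA1-FFLuc cells (2000/well) attach for 2 h; next, compounds are pin-added and incubated 48 h at 37 °C; finally, luciferase reagent is added and luminescence read after 15 min.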
# Potency means the concentration at half of the fitted maximal effect.
Structure (SMILES),activation [%],Potency
Cn1c(SCc2c(F)cccc2Cl)nnc1-c1cnccn1,–,2.51 µM (active)
COc1ccccc1C1C(C(=O)N2CCCCC2)=C(C)Nc2nc3ccccc3n21 (centres undefined),1.14,–
COc1cc(CN2CCC(C(N)=O)CC2)ccc1OCc1ccccc1,–,11.2 µM (active)
CC(C)c1ccc(C(=O)NCCCc2ccccc2)cc1,–,10 µM (active)
Cc1nn(C(=O)c2c(F)cccc2F)c(C)c1S(=O)(=O)N1CCOCC1,3.27,–
CC(C)=CCc1c(O)c(CC=C(C)C)c2occ(-c3ccc(O)cc3)c(=O)c2c1O,-9.95,–
COc1ccc(CCN2C(=O)CC(N3CCC(C(N)=O)CC3)C2=O)cc1OC (centres undefined),2.27,–
COc1ccc(Nc2ncnc3sc(C)cc23)cc1,–,8.91 µM (active)
O=C(NCCC1=CCCCC1)c1ccc(Cl)c([N+](=O)[O-])c1,–,7.94 µM (active)
CC(C)c1ccc(NC(=O)CN(C)S(=O)(=O)c2ccc3c(c2)c(=O)n(C)c(=O)n3C)cc1,6.46,–
COc1ccc(S(=O)(=O)n2nc(C)c(S(=O)(=O)N3CCCCCC3)c2C)cc1,11.7,–
S=c1[nH]c(=S)c2n[nH]nc2[nH]1,10.8,–
CC(C)=C1SC(N2CCN(c3ccc(C)c(Cl)c3)CC2)=NC1=O,-11.5,–
Cc1nn2cc(-c3ccc(Cl)cc3)cnc2c1Br,–,8.91 µM (active)
COc1ccccc1N1CCN(C(=O)C2CCN(S(=O)(=O)c3c(C)noc3/C=C/c3ccc(C)cc3)CC2)CC1,-17.8,–
COc1cc(OC)c(/C=C/c2ccnc3ccccc23)c(OC)c1,-43.7,–
COc1ccc(-n2c(C)nc3c(cnn3-c3ccc(F)cc3)c2=O)cc1,-6.83,–
Cc1ccccc1-c1nnn(CC(=O)c2ccc(S(=O)(=O)N3CCCC3)cc2)n1,-30.9,–
CCCCCCC1(C)NC(c2ccc3c(c2)OCO3)=CC(c2ccccc2O)N1 (centres undefined),-23.1,–
COc1ccc(NC(=O)Nc2cccc(-c3noc(C)n3)c2)cc1,–,inactive
CC(C)(C)C(=O)Nc1ccc(-c2cn3cccnc3n2)cc1,–,2.82 µM (active)
CCCC(=O)N1CCN(c2nc3c(OC)ccc(C)c3s2)CC1,0,–
COc1cccc(CNC(=O)CN2C(=O)CCc3cc(S(=O)(=O)N4CCOCC4)ccc32)c1,11.1,–
Cc1cc(NC(=O)COC(=O)/C=C/c2ccc(C)o2)no1,-15.1,–
Cc1ccc(S(=O)(=O)n2nc(C)c(S(=O)(=O)N3CCCCCC3)c2C)cc1,1.48,–
O=C(COc1ccccc1C(=O)Nc1ccccc1)Nc1cccc(F)c1,-25.4,–
CCOc1ccccc1NC(=O)C1=C(C)Nc2ncnn2C1c1ccc(NC(C)=O)cc1 (centres undefined),-11.2,–

Structure (SMILES),activation [%],Potency
COc1cccc(NC(=O)COc2cccnc2[N+](=O)[O-])c1,84.5,–
CSc1ccc(CNC(=O)c2ccc(NC(=O)C3=CSCCO3)cc2)cc1,-7.67,–
CCOC(OCC)c1ccc(/C=C\c2nccc(N)n2)cc1,–,3.16 µM (active)
CCOc1ccc(NC(=O)c2ccc(NC(=O)COC(=O)c3ccc(NC(=O)CC#N)cc3)cc2)cc1,–,2.82 µM (active)
Nc1ncnc2nnsc12,15.5,–
CN(CC(=O)Nc1cccc(C(F)(F)F)c1)S(=O)(=O)c1cccs1,14.2,–
Cc1cccc(OCC(=O)OCC(=O)Nc2ccc(Cl)cn2)c1,-9.48,–
COc1ccc(S(=O)(=O)Nc2cccc3cccnc23)c(N)c1,-64.9,–
Cc1cccc(N2CCN(C(=O)c3cc4c(=O)oc5ccccc5c4s3)CC2C)c1 (centres undefined),1.26,–
CC(=O)Nc1ccc(S(=O)(=O)N2CCN(c3ccccc3)CC2)cc1,3.72,–
COc1ccc(-c2[nH]c3c(c2-c2c(-n4cccc4)n(C)c(=O)n(C)c2=O)c(=O)n(C)c(=O)n3C)cc1,-3.01,–
CCCCCC(=O)Nc1ccc(-c2cn3cccnc3n2)cc1,26.8,–
CC(=O)Nc1ccc2nc(SCCOc3cc(C)cc(C)c3)sc2c1,0.227,–
COc1ccccc1NC(=O)Cn1cnc2ccc(S(=O)(=O)N3CCC(C)CC3)cc2c1=O,-3.73,–
O=C(COc1ccc(Cl)cc1)NCCC1=CCCCC1,-1.76,–
Cc1ccsc1C(=O)NC1CCCCC1C (centres undefined),23.2,–
CCN(CC)C(=O)c1nc[nH]c1C(=O)N(C)Cc1ccccc1,5.79,–
COc1ccc(N(CC(=O)NCCc2ccc(Cl)cc2)S(=O)(=O)c2c(C)nn(C)c2C)cc1,-29.5,–
COc1ccc(S(=O)(=O)NCc2cccn2Cc2cccc(C)c2)cc1Cl,9.1,–
COc1cccc(/C(C)=N/Nc2ncc(Cl)cc2Cl)c1,–,10 µM (active)
COc1cccc(C(=O)c2sc3nc(-c4ccccc4)cc(C(F)(F)F)c3c2N)c1,-16.2,–
O=C(NCCCc1ccccc1)C(=O)c1c[nH]c2ccccc12,61.3,–
Cc1ccc(S(=O)(=O)n2nc(-c3ccc(Cl)cc3)nc2NCc2ccccc2)cc1,2.77,–
O=C(C=CC(=O)Nc1ccc(F)cc1F)Nc1ccc(F)cc1F,11.6,–
COc1cc(-c2nnc(NC(=O)C3=COCCO3)o2)cc(OC)c1OC,-6.67,–
Cc1[nH]c2ccccc2c1C(=O)C(=O)N(C)c1ccccc1,1.01,–
COc1ccc2nc(N3CCN(C(=O)c4ccc([N+](=O)[O-])o4)CC3)sc2c1,-54.7,–
